Where “and” joins values, the source holds several entries; their conditions need not be identical. Identical values can stand only once. This is part of a sample that, as a whole, favours compounds with a hit. Of some 79,000 tested, about 15% had one in any assay. Calls of active or inactive are those of the source. Rule as the data show it: active = growth inhibition above about 70%; inactive = the rest.
Columns and labels:
[1] = NCI Yeast Anticancer Drug Screen. Data for the mec2-1 strain (AID 157); conditions: S. cerevisiae mec2-1 strain, stronger effect = higher value
Outline: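 Cells of the genetically defined mec2-1 yeast strain are incubated with test compound. Inhibition of growth is calculated against vehicle-treated controls.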

[2] = NCI Yeast Anticancer Drug Screen. Data for the rad14 strain (AID 159);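 also: 0% = growth of vehicle-treated control cultures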; conditions: S. cerevisiae rad14 strain growth inhibition, stronger effect = higher value
Outline: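 Yeast cells carrying a defined DNA-repair defect were exposed to compounds, and growth inhibition was calculated relative to vehicle-treated control cultures.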

[3] = NCI Yeast Anticancer Drug Screen. Data for the sgs1 mgt1 strain (AID 161);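 also: 0% = growth of cultures given vehicle only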; conditions: S. cerevisiae sgs1 mgt1 strain, stronger effect = higher value
Outline: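 Test agents were incubated with a DNA-repair-mutant yeast strain. Growth was then read and compared against vehicle-treated controls.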

[4] = NCI Yeast Anticancer Drug Screen. Data for the cln2 rad14 strain (AID 165);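 also: 0% = growth equal to vehicle treated cultures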; conditions: S. cerevisiae cln2 rad14 strain, stronger effect = higher value
Outline: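 The screen exposed genetically defined yeast (cln2 rad14) to test compounds and scored growth inhibition relative to vehicle-treated controls.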

[5] = NCI Yeast Anticancer Drug Screen. Data for the bub3 strain (AID 167); conditions: S. cerevisiae bub3 mutant strain, stronger effect = higher value
Outline: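 Compounds were applied to a genetically altered yeast strain carrying a cell-cycle control defect. Growth inhibition was scored against vehicle-treated controls.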

[6] = NCI Yeast Anticancer Drug Screen. Data for the wt2 strain (AID 169);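 also: 0% = growth of vehicle-treated yeast cultures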; conditions: S. cerevisiae wt2 strain growth inhibition, stronger effect = higher value
Outline: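 Steps: yeast strain treated with compound; growth recorded; inhibition calculated relative to cultures given vehicle alone.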

[7] = NCI Yeast Anticancer Drug Screen. Data for the mlh1 strain (AID 171);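 also: 0% = growth of vehicle-treated control cultures of the same strain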; conditions: S. cerevisiae mlh1 strain growth inhibition, stronger effect = higher value
Outline: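 Yeast screen: mutant strain plus compound, growth scored against vehicle control wells.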

[8] = NCI Yeast Anticancer Drug Screen. Data for the sgs1 strain (AID 173);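 also: 0% = growth of vehicle-only control cultures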; conditions: S. cerevisiae sgs1 mutant, stronger effect = higher value
Outline: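 Inhibition of yeast growth served as the measure. The mutant strain was treated with each compound, and growth was normalised to cultures receiving vehicle alone.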

[9] = NCI Yeast Anticancer Drug Screen. Data for the mlh1 rad18 strain (AID 175); conditions: S. cerevisiae mlh1 rad18 strain growth inhibition, stronger effect = higher value
Outline: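 Compound-treated yeast growth, normalised to vehicle controls. Strain bears defined DNA repair mutations.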

[10] = NCI Yeast Anticancer Drug Screen. Data for the rad18 strain (AID 177); conditions: S. cerevisiae rad18 mutant growth inhibition, stronger effect = higher value
Outline: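 Inhibition values reflect reduced yeast growth compared with vehicle-treated controls, using a strain engineered with a DNA damage repair defect.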

[11] = NCI Yeast Anticancer Drug Screen. Data for the rad52 strain (AID 147);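 also: 0% = growth of vehicle-treated control cultures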; conditions: S. cerevisiae rad52 mutant growth inhibition, stronger effect = higher value
Outline: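 Genetically altered yeast (DNA damage repair defect) treated with compound; inhibition calculated relative to vehicle.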

[12] = NCI Yeast Anticancer Drug Screen. Data for the wt1 strain (AID 149);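 also: 0% = growth of vehicle-treated wt1 cultures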; conditions: S. cerevisiae wt1 strain (SPY 50644) growth inhibition, stronger effect = higher value
Outline: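 Yeast wt1 strain exposed to compounds; growth inhibition measured relative to vehicle-treated controls.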

[13] = NCI Yeast Anticancer Drug Screen. Data for the rad50EPP+ strain (AID 151);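 also: 0% = growth of vehicle-treated control cultures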; conditions: S. cerevisiae rad50 mutant strain, stronger effect = higher value
Outline: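 Strain rad50EPP+; compound exposure; % growth inhibition vs vehicle.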

[14] = NCI Yeast Anticancer Drug Screen. Data for the mgt1 strain (AID 153); conditions: S. cerevisiae mgt1 mutant growth inhibition, stronger effect = higher value
Outline: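 Read-out: yeast growth inhibition vs vehicle control. Strain mgt1, drawn from a panel altered in DNA damage repair or cell cycle control.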

[15] = NCI Yeast Anticancer Drug Screen. Data for the rad50 strain (AID 155);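 also: 0% = growth of vehicle-only cultures of the same strain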; conditions: S. cerevisiae rad50 strain growth inhibition, stronger effect = higher value
Outline: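 Yeast carrying a defined DNA repair defect were exposed to test compounds, and growth was compared with vehicle-treated controls to give percent inhibition.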

[16] = NCI Yeast Anticancer Drug Screen. Data for the CLN2oe strain (AID 163);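 also: 0% = growth of vehicle-only control cultures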; conditions: S. cerevisiae CLN2oe strain, stronger effect = higher value
Outline: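 Strain altered in cell-cycle control, incubated with compound; growth compared to solvent-treated controls.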

[17] = at 5.0 µM (retest, dose inferred, filed as 0.5)
[18] = at 50.0 µM (retest, dose inferred, filed as 5.0)

Measured: growth inhibition

COc1ccc(C/C=N/Nc2ccc([N+](=O)[O-])cc2)cc1OC
active: [1]; [18] 98% | [1]; at 50.0 µM 97.3% | [3]; [18] 97% | [3]; at 50.0 µM 97.5% | [4]; [18] 89% | [5]; [18] 97% | [5]; at 50.0 µM 98.2% | [8]; at 100.0 µM 73% | [9]; [18] 98% | [9]; at 50.0 µM 97.8%
inactive: [1]; [17] 16% | [1]; at 11.0 µM 4% | [1]; at 33.0 µM 1% | [1]; at 100.0 µM 6% | [2]; at 1.2 µM 3% | [2]; at 3.7 µM 12% | [2]; at 11.0 µM 23% | [2]; at 33.0 µM 25% | [2]; at 100.0 µM 30% | [3]; [17] 9% | [4]; [17] -3% | [4]; at 50.0 µM 54.4% | [5]; at 1.2 µM 3% | [5]; at 3.7 µM 2% | [5]; [17] 12% | [5]; at 11.0 µM 8% | [5]; at 33.0 µM 13% | [5]; at 100.0 µM 23% | [6]; at 1.2 µM -2% | [6]; at 3.7 µM -1% | [6]; at 11.0 µM 5% | [6]; at 33.0 µM 5% | [6]; at 100.0 µM -3% | [7]; at 1.2 µM -1% | [7]; at 3.7 µM 6% | [7]; at 11.0 µM 9% | [7]; at 33.0 µM 11% | [7]; at 100.0 µM 31% | [8]; at 1.2 µM -17% | [8]; at 3.7 µM -24% | [8]; at 11.0 µM -8% | [8]; at 33.0 µM 48% | [9]; [17] 7% | [10]; at 1.2 µM 15% | [10]; at 3.7 µM 43% | [10]; at 11.0 µM 26% | [10]; at 33.0 µM 20% | [10]; at 100.0 µM 56%

COc1cc(/C=C2\CCC/C(=C\c3ccc(O)c(OC)c3)C2=O)ccc1O
inactive: [11]; at 1.2 µM -6% | [11]; at 3.7 µM -6% | [11]; at 11.0 µM 9% | [11]; at 33.0 µM 11% | [11]; at 100.0 µM 4% | [12]; at 1.2 µM 1% | [12]; at 3.7 µM 10% | [12]; at 11.0 µM 15% | [12]; at 33.0 µM 12% | [12]; at 100.0 µM 15% | [13]; at 1.2 µM 0% | [13]; at 3.7 µM -2% | [13]; at 11.0 µM 24% | [13]; at 33.0 µM 22% | [13]; at 100.0 µM 15% | [14]; at 1.2 µM 0% | [14]; at 3.7 µM -1% | [14]; at 11.0 µM 1% | [14]; at 33.0 µM 0% | [14]; at 100.0 µM -3% | [15]; at 1.2 µM -30% | [15]; at 3.7 µM -9% | [15]; [17] 13% | [15]; at 11.0 µM -7% | [15]; at 33.0 µM -7% | [15]; [18] 12% | [15]; at 50.0 µM 2.8% and 9.55% | [15]; at 100.0 µM 8% | [1]; at 1.2 µM -1% | [1]; at 3.7 µM 0% | [1]; [17] 4% | [1]; at 11.0 µM 1% | [1]; at 33.0 µM 0% | [1]; [18] 15% | [1]; at 50.0 µM -13.1% and 63.1% | [1]; at 100.0 µM 0% | [2]; at 1.2 µM 5% | [2]; at 3.7 µM -3% | [2]; at 11.0 µM 12% | [2]; at 33.0 µM 4% | [2]; at 100.0 µM 5% | [16]; at 1.2 µM -7% | [16]; at 3.7 µM -6% | [16]; at 11.0 µM -7% | [16]; at 33.0 µM -5% | [16]; at 100.0 µM -6% | [4]; [17] -4% | [4]; [18] 6% | [4]; at 50.0 µM 1.65% and 9.95% | [5]; at 1.2 µM -5% | [5]; at 3.7 µM -2% | [5]; [17] 1% | [5]; at 11.0 µM -2% | [5]; at 33.0 µM -4% | [5]; [18] 15% | [5]; at 50.0 µM -24.9% and 44% | [5]; at 100.0 µM -12% | [6]; at 1.2 µM 6% | [6]; at 3.7 µM 16% | [6]; at 11.0 µM 22% | [6]; at 33.0 µM 27% | [6]; at 100.0 µM 18% | [7]; at 1.2 µM -8% | [7]; at 3.7 µM -2% | [7]; at 11.0 µM -2% | [7]; at 33.0 µM -1% | [7]; at 100.0 µM -2% | [8]; at 1.2 µM -15% | [8]; at 3.7 µM -10% | [8]; at 11.0 µM 3% | [8]; at 33.0 µM 5% | [8]; at 100.0 µM -6% | [9]; [17] -3% | [9]; [18] 6% | [9]; at 50.0 µM -13.2% and 11.4%
